Target: INF2
Test: pooled miR-30 sensor sort-seq; sequence = guide strand
Conditions: shRNA
Further: reference of the scale not given here.

Sequence | sensor-assay potency score (higher = more potent)
TAGAGTTGTGCTCACGTGCCAC | -0.638
TCAGTGGTTAGGACATCGCTGG | -0.678
TTTCAATCTCGTGCTTCTCGGG | -0.468
TTTCAGGATGCTCTCACTCTGG | -0.623
TTCAGCAATGTGCTGATCTTGA | -0.209
TTGAGGTTCAGGCTCTTCTTGG | -1.01
TTCAATCTCGTGCTTCTCGGGA | -0.3

Target: INO80B
Test: as above
Conditions: shRNA

Sequence | sensor-assay potency score (higher = more potent)
ATTATCCACAACCATAAGGGGA | -1.17
TTTGAGTTTGAGCTGAGGCTTG | -0.36
TTGAGTTTGAGCTGAGGCTTGG | -0.366
TAACCCTCCTGATAGGTCCCGA | -0.336
ATTACTGTCTTCATCCAGCCAG | -0.0733
TTACTGTCTTCATCCAGCCAGG | -0.737
TTGTGTTTCTTCTTGTGCTTCT | 0.567
TTTTCTTGTGCACTCCATGGCC | -0.4
TTATCCACAACCATAAGGGGAG | -0.805
TTCCTGATGGTGTTTCTTCTTG | -0.564
TTCTTGTGCACTCCATGGCCAT | -1.62
TCTGGGATCACAGTGAAGGTAG | 0.138

Target: INO80C
Test: as above
Conditions: shRNA

Sequence | sensor-assay potency score (higher = more potent)
TTCTGTTCTTCTTGCCAGCTAC | -0.723
TTACTTGAGGCAACAACTGAAG | -0.863
ATTTGTTTCAGGTTCTTCCAGG | -0.776
TATAATTTAATTCAGCAGGAAA | -1.3
TTGGAGGGAAAACACACACTAA | -1.27
TGAAACATCAGAATACTTCTTA | 1.15
TACTGAAGTAGTTAGGATCGTT | 0.332
TTCAATGGTGCTGAACCGCAGT | -0.122
TTTACTTGAGGCAACAACTGAA | 0.108
TTGCTGTTCCGGACTATTCCGG | -0.701
TTTTGAAACAGCTTTCCACTTC | 0.164
TGTAGTTGGCAAGCAGACCTGA | -0.0597

Target: INPP5F
Test: as above
Conditions: shRNA

Sequence | sensor-assay potency score (higher = more potent)
TAGACTTAGTCGTTGATACTGG | -0.136
TTGGGTAATACTAGCAACCTGG | -0.472
TAATCTTCTCTCTTCCTGCCTG | 0.168
TTGCTTGGTGATCTGCAGCATC | -0.92
TTCCTTTTCACTTCTGTCCAGC | -0.59
TTCTTTGTATCTGTAGTGCAGT | -0.359
TTAGTGTCTGAACATTCTCAAA | -1.6
TTCATTTGAAACTTGATTGGTC | 0.857
TTCACTTCTGTCCAGCCGCGGT | -1.35
